D2 ag-1 = agonists of human D2 dopamine receptor (beta-arrestin); 360,000 tested, 0.084% active; DiscoveRx PathHunter D2 beta-arrestin, luminescence, 90 min; 100% = 57 uM dopamine signal; P14416; AID 624465; activation, % (test concentration not listed); in the data active means activation above about 40%
Target sequence (P14416 whole entry, looked up): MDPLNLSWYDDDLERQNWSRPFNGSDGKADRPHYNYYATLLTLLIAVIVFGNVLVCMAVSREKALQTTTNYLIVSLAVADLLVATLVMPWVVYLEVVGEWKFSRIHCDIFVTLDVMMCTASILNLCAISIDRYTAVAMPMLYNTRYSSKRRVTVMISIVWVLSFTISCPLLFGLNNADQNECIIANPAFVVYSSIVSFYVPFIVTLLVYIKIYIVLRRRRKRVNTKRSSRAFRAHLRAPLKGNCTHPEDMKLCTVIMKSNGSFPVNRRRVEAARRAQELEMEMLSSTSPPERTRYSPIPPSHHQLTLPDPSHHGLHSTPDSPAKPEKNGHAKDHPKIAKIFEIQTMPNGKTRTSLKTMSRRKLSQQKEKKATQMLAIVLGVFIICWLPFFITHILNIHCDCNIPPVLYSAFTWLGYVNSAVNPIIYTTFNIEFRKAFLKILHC
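DiscoveRx PathHunter D2 beta-arrestin cells (2,100/well) attached overnight, then compound-stimulated 90 min at 37 C in HBSS/10 mM HEPES/0.1% Tween-20 buffer; beta-galactosidase complementation read by luminescence after 1 h at ambient temperature. Dopamine 57 uM final (EC100) as control.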
D2 antagonist = antagonizes the human D2 dopamine receptor; P14416; HEK293 TREx D2 cells, calcium flux, dopamine EC80; inhibition, % at 10 µM; 340,000 tested, 2% active; in the data active means inhibition above about 30%; inactive means below that, where a call was filed; further: 0% is about no effect
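HEK293 T-REx D2 cells, tet-induced, calcium dye no-wash. Cpd pintool add, 180 s kinetic, then EC80 DA, 180 s kinetic. Ca flux read.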
D2 PAM-1 = potentiates the human D2 dopamine receptor allosterically; P14416; DiscoveRx D2 beta-arrestin cells, luminescence, 90 min; 100% = 57 uM dopamine signal; potentiation, % (no concentration beside the values); 360,000 tested, 0.23% active; AID 624464; in the data active means potentiation above about 50%
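PathHunter D2 cells, attached overnight at 37 deg C, received compound in DMSO plus dopamine at EC20 (50 nM final) for 90 min at 37 deg C. Beta-arrestin recruitment was read as luminescence after 1 h with detection reagent at ambient temperature.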
D2 PAM-2 = D2 dopamine receptor (human) potentiation | potentiation, % at 10 µM | AID 485347 | HEK293 T-REx D2, calcium flux, EC20 dopamine potentiation | 340,000 tested, 0.34% active | P14416;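 active means potentiation over 3 SD above the plate norm, cut at about 30% in these data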; further: 0% is about no effect
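Potentiation of an EC20 dopamine calcium response is measured in a force-coupled, tetracycline-inducible Hek293 Trex D2 line. Compound-only kinetic reads over 180 s flag agonists before dopamine addition.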
D2 ag-2 = D2 dopamine receptor (human) agonism; HEK293 T-REx D2 cells, calcium flux agonist mode; activation, % at 2 µM; AID 485358; P14416; 340,000 tested, 0.53% active;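 active means activation over 3 SD above normal in the single-dose calcium agonist read, cut at about 30% in these data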; further: 0% is about no effect
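Tetracycline-induced HEK293 Trex cells with D2 receptor force-coupled to calcium signaling, plated overnight at 30 C and loaded with no-wash calcium dye. Calcium flux read kinetically for 180 s after compound addition; responses flag agonists.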
Numbers without * were called inactive; ? = inconclusive; . = not tested or not shown. The list is not random: actives were taken first. Their share in the collection is about 2.4%.

SMILES	D2 ag-1	D2 antagonist	D2 PAM-1	D2 PAM-2	D2 ag-2
COc1ccc(N2CCC(CNS(=O)(=O)c3cccc(C(F)(F)F)c3)C2)cc1 (stereo not given)	2	38*	-7	.	4
O=C(c1cccc2ccccc12)C1CCCN(C(=O)CCc2cnccn2)C1 (stereo not given)	3	0	-4	0	1
Cc1ccc(NC(=O)C(NS(=O)(=O)c2ccc3c(c2)CCC(=O)N3)c2ccccc2)cc1C (stereo not given)	.	.	.	7	0
COc1c(C)cc(S(=O)(=O)NCCc2c(C)[nH]c3ccccc23)c(C)c1C	.	.	.	-3	1
CC(C)CNc1ncnc2c1sc1nc(N3CCOCC3)c3c(c12)CC(C)(C)OC3	-3	33*	2	4	0
Nc1nc(CSc2nnnn2-c2ccccc2)nc(N2CCCc3ccccc32)n1	-3	0	-11	-6	8
O=C(Nc1ccc(N2CCCCC2)cc1)c1cccnc1	3	34*	12	-8	0
CCc1ccc(NC(=O)CCC(=O)Nc2nnc(C(C)C)s2)cc1	0	43*	-3	2	1
O=C(NNc1nc2ccc(F)cc2s1)c1cccc(F)c1	6	41*	-20	-14	5
Cc1cc(NC(=O)c2cccn2-c2nnc(N3CCCCC3)s2)ccc1Br	.	.	.	.	0
CC(C)=N/N=C1/NC(=O)C(CC(=O)Nc2cc(Cl)ccc2C)S1 (stereo not given)	-4	46*	-36	-18	0
CCOc1ccc2[nH]c(=O)c(CN(CCO)C(c3nnnn3C3CCCCC3)C(C)C)cc2c1 (stereo not given)	2	35*	9	-5	0
COC(=O)C1CCN(S(=O)(=O)c2ccc(NC(C)=O)cc2)CC1	-4	-17	-19	2	1
COc1ccc(/C=N/NS(=O)(=O)c2ccccc2)cc1OS(=O)(=O)c1ccc(C)cc1	-6	32*	-22	3	0
Cc1ccc(-c2cn3c(n2)sc2cc(C(=O)NC4CCCc5ccccc54)ccc23)cc1 (stereo not given)	.	.	.	-14	2
Cc1cccc(C)c1-n1ncc(C(=O)N2CCN(c3ncccn3)CC2)c1C1CCN(C(=O)OC(C)(C)C)CC1	.	.	.	0	1
CCCCCCCC/C=C\CCCCCCCC(=O)NCCO	-3	12	-7	4	1
O=C1NCCN1c1ncc([N+](=O)[O-])s1	4	54*	15	-10	59*
O=C(CCc1ccccc1)Nc1ccnn1C1CCN(C/C=C/c2ccccc2)CC1	-1	-16	-47	2	7
Cc1c(O)ccc(NS(=O)(=O)c2ccccc2)c1C	0	12	-2	10	0
CCN(CC)CCOC(=O)c1ccc(Cl)cc1	-5	-5	-46	6	0
O=c1[nH]c(=O)n(C2CCCO2)cc1F (stereo not given)	6	32*	-1	2	-1
CC1CCN(S(=O)(=O)c2ccc3nc(Nc4cccc(F)c4)ccc3c2)CC1	.	.	.	-2	1
COc1ccc(OCc2cc(/C=N\NC(=O)c3ccccc3)ccc2OC)cc1	2	12	5	-1	0
CC1CCN(CCOc2ccccc2-c2ccccc2)CC1	-5	75*	-14	-15	0
SMILES	D2 ag-1	D2 antagonist	D2 PAM-1	D2 PAM-2	D2 ag-2
O=C(OCc1ccccc1)C1=[N+]([O-])OC(C(=O)OCc2ccccc2)C1c1c[nH]c2ccccc12 (stereo not given)	6	-11	63*	2	-1
CCOc1ccccc1NC(=O)CSc1nc2cc(OC)c(OC)cc2c2nc(CCn3c(C)nc4ccccc43)nn12	.	.	.	2	0
COc1ccc(NC(=O)CCN2CCN(CCO)CC2)c(OC)c1	.	.	.	9	0
Cc1cccc(NC(=O)CN(C)CC(=O)NC(c2ccccc2)c2ccccc2)c1C	0	33*	-16	-5	-1
COC(=O)c1c(C)oc2ccc(N(C(=O)Oc3ccccc3)S(=O)(=O)c3ccc(C(C)(C)C)cc3)cc12	.	.	.	-4	-2
O=C(N/N=C/c1ccc(N2CCCC2)c([N+](=O)[O-])c1)c1cccnc1	-1	41*	-4	-17	1
Brc1cccc(OCCCN2CCCCCC2)c1	1	14	-23	-31	0
C=CCOc1ccc(/C=C/C(=O)OCC(=O)NCC2CCCCC2)cc1	-2	5	-33	14	-1
CC(C)c1[nH]nc2c1C1(CCN(Cc3ccccc3)CC1)C(C#N)=C(N)O2	11	40*	2	-20	5
Cc1ccc(C(c2sc3nc(C)nn3c2O)N2CCN(C(=O)c3ccco3)CC2)cc1 (stereo not given)	0	2	0	3	0
c1ccc(-c2ccccc2OCCCCN2CCCCCC2)cc1	0	148*	-8	-41	0
O=C1CCCCCN1CSc1nc2ccccc2s1	-4	3	-6	36*	-2
Cn1c(=O)c2cc(C(=O)N3CCN(c4ccc(Cl)cc4)CC3)sc2c2ccccc21	.	.	.	15	0
Cc1ccc(N2C(=O)C3C(C2=O)C(C(=O)c2ccc(Cl)cc2)N2CCCC32)cc1 (stereo not given)	-3	33*	-14	18	3
CC(=O)N1CCc2c(sc3c2c(=O)n(CCc2ccccc2)c(=O)n3CC(=O)Nc2ccccc2F)C1	.	.	.	25	0
C=CCN1C(=O)/C(=C\c2ccc(C)cc2)N=C1SCC(=O)NCCC	-1	9	-15	5	0
CCN(C[C@H]1N[C@@](CC)(C(=O)OC)[C@H]2C(=O)N(Cc3ccccc3)C(=O)[C@@H]12)C(=O)c1ccc(C(C)(C)C)cc1	?	.	57*	.	.
O=C(CSC1=Nc2ccccc2C2=NC(CCC(=O)NC3CCCCC3)C(=O)N12)Nc1cccc(Cl)c1 (stereo not given)	.	.	.	-5	.
CSCCC(N=C1NS(=O)(=O)c2ccccc21)C(=O)NCCc1ccccc1 (stereo not given)	-1	42*	-27	-22	1
Cc1ccc(CC(=O)NCc2ccc(Cl)cc2)cc1	-2	53*	-8	1	-1
CCC(C)NS(=O)(=O)c1ccc(N2CCCCS2(=O)=O)cc1 (stereo not given)	.	.	.	11	-3
Cc1ccc(NC(=O)C(=O)Nc2ccc(C)cn2)nc1	0	-8	-9	0	0
CCC(=O)Nc1nnc(/C=C/c2ccc(OC)cc2)s1	6	35*	1	11	0
CCOc1c(Cl)cc(C(=O)NCCN2CCCCC2)cc1Cl	1	34*	-17	-9	0
CSc1ccccc1NC(=O)Nc1ccc(F)c(Cl)c1	1	43*	-15	-21	1
